According to the supplement of paper PMC9446081:
Hit rate of the full screen: of about 39,000 compounds, about 220 (0.56%) showed activity. The sample holds actives, similar compounds and a random draw of the others, so the mix is not that of the screen. A number with no mark means an inactive call.

Test system: Escherichia coli K-12 BW25113
Assay: relative growth (OD600 normalised to plate interquartile mean) (fraction); higher = less growth inhibition, active = 0.2 or less
Settings: 50 µM; LB; incubation time: overnight (16-24 h)
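Also: Wild-type cells incubated without shaking, value is the mean of two biological replicates.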

| SMILES | relative growth |
| --- | --- |
| C[C@H](CO)N1C[C@H](C)[C@H](CN(C)S(=O)(=O)c2ccccc2F)Oc2ncc(C#Cc3ccccc3F)cc2C1=O | 0.997 |
| CC1(C)S[C@H]2[C@@H](NC(=O)[C@@H](NC(=O)N3CCN(S(C)(=O)=O)C3=O)c3ccccc3)C(=O)N2[C@@H]1C(=O)O | 0.237 |
| O=C(C[C@@H]1CC[C@@H]2[C@H](COC[C@H](O)CN2S(=O)(=O)c2ccccc2)O1)NCc1ccc2c(c1)OCO2 | 0.99 |
| C[C@H](CO)N1C[C@H](C)[C@H](CN(C)C(=O)Nc2ccccc2)Oc2c(NC(=O)CCCCCC(=O)Nc3ccccc3N)cccc2C1=O | 0.992 |
| C[C@H](CO)N1C[C@H](C)[C@@H](CN(C)Cc2ccc(C(=O)O)cc2)OCCCC[C@H](C)Oc2ccc(NS(=O)(=O)c3ccc(F)cc3)cc2C1=O | 0.967 |
| COc1ccc(S(=O)(=O)N(C)C[C@@H]2Oc3ncc(C#Cc4ccc(OC)c(OC)c4)cc3C(=O)N([C@H](C)CO)C[C@@H]2C)cc1 | 0.91 |
| Cc1cc(-c2ccccc2)nc(-c2ccccc2)c1C | 0.937 |
| CCCCCCCCCCCCCCCC(=O)OC[C@@H](NC(=O)C(Cl)Cl)[C@H](O)c1ccc([N+](=O)[O-])cc1 | 1.03 |
| O=c1[nH]c(=O)n([C@H]2C[C@H](O)[C@@H](CO)O2)cc1CO | 1.04 |
| NC(=O)NN=Cc1ccc([N+](=O)[O-])o1 | 0.0474 (active) |
| O=c1[nH]cc(Nc2ccccc2)c(=O)[nH]1 | 1.01 |
| CC(C)NC(=O)Nc1ccc2c(c1)C(=O)N([C@H](C)CO)C[C@H](C)[C@@H](CN(C)C(=O)C1CCCCC1)OCCCC[C@@H](C)O2 | 0.984 |
| N[C@@H]1[C@H]2CN(c3nc4c(cc3F)c(=O)c(C(=O)O)cn4-c3ccc(F)cc3F)C[C@@H]12 | 0.0389 (active) |
| CC1CN(c2c(F)c(N)c3c(=O)c(C(=O)O)cn(C4CC4)c3c2F)CC(C)N1 (stereo not drawn) | 0.0495 (active) |
| Oc1c(Cl)cc(Cl)c2cccnc12 | 0.111 (active) |
| CC1CCc2c(N3CCC(O)CC3)c(F)cc3c(=O)c(C(=O)O)cn1c23 (stereo not drawn) | 0.0484 (active) |
| CON=C(C(=O)N[C@@H]1C(=O)N2C(C(=O)OCOC(=O)C(C)(C)C)=C(C=Cc3scnc3C)CS[C@H]12)c1csc(N)n1 | 0.0386 (active) |
| C[C@@H]1CN([C@H](C)CO)C(=O)c2cc(NC(=O)Nc3ccc(F)cc3)ccc2O[C@@H](C)CCCCO[C@H]1CN(C)C(=O)Nc1ccc(C(F)(F)F)cc1 | 1 |
